Data: the supplement of paper PMC10849652
Targets with a hit are over-represented here; the source holds about 8,800 in all. About 0.5% of all pairs of compound and target were hits.

What was measured:
Assay in all cases: log2 fold change, soluble protein after heating vs DMSO (PISA); higher = thermal stabilisation; K562 lysate, 10 uM; active = over 0.2 and 3.5 SD of the protein, either way, in both replicates (recomputed)
ibrutinib = compound: C=CC(=O)N1CCC[C@@H](n2nc(-c3ccc(Oc4ccccc4)cc3)c3c(N)ncnc32)C1 [ibrutinib]
How it was run: (§1)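 K562 pellets were dounce-homogenised in PBS pH 7.4 containing 1 mM MgCl2, and the crude extract, at 1 mg/mL protein, was exposed to 10 μM compound for 30 min. Aliquots were heated for 3 min across 48°C-58°C, pooled, brought to 0.5% NP-40 at 4°C and spun at 21,000xg for 90 min, with the supernatant taken as soluble protein. TMTpro 16plex LC-MS/MS with equalised channel sums quantified that protein. Values are log-two fold changes in thermal stability relative to solvent controls, taken from duplicates.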

[1] = compound: CC(=O)c1cnc2ccc(-c3cc(Cl)c(O)c(Cl)c3)nc2c1N[C@H]1CC[C@H](CN(C)C)CC1
How it was run: as §1

ralimetinib = compound: CC(C)(C)Cn1c(N)nc2ccc(-c3[nH]c(C(C)(C)C)nc3-c3ccc(F)cc3)nc21 [ralimetinib]
How it was run: as §1

[2] = compound: CC(C)(O)CC(=O)NCCn1ccc2ncnc(Nc3ccc(Oc4cccc(C(F)(F)F)c4)c(Cl)c3)c21
How it was run: as §1

[3] = compound: CC(C)C1=C2N=C(C=C(N2N=C1)NCC3=CC=CC=C3)NCCCCCCN
How it was run: as §1

[4] = compound: CC1=C(C(CC(=O)N1)C2=CC=C(C=C2)C(F)(F)F)C(=O)NC3=C(C=C4C(=C3)C=NN4)F
How it was run: as §1

[5] = compound: CC1=C(C2=C(C=C1)C(=O)C3=CC=CC=C3N2CCCN)C
How it was run: as §1

[6] = compound: CC1=C(C=C(C=C1)NC(=O)C2=CC(=CC=C2)C(C)(C)C#N)NC3=CC4=C(C=C3)N=CN(C4=O)C
How it was run: as §1

[7] = compound: CC1=C(C=C(C=C1)NC(=O)C2=CC(=CC=C2)N(C)C)NC(=O)C3=CC=C(C=C3)O
How it was run: as §1

[8] = compound: CC1=CC=C(C=C1)SC2=C3C=C(SC3=CN=C2)C(=O)N
How it was run: as §1

Measured: log2 fold change

MCU (UniProt Q8NE86)
Sequence of UniProt Q8NE86 (Q8NE86 whole entry, looked up): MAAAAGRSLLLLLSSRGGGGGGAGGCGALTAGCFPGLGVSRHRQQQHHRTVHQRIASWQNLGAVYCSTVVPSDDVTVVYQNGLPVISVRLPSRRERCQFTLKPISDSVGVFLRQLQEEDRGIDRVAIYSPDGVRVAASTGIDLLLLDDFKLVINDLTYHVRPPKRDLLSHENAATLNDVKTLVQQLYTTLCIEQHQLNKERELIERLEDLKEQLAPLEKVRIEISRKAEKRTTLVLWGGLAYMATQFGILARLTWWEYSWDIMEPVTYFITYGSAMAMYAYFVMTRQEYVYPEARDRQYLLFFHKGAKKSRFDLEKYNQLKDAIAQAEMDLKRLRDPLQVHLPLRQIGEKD
inactive: ibrutinib -0.05 | [1] 0.04 | ralimetinib 0.086 | [2] -0.021 | [3] -0.055 | [4] 0.014 | [5] 0.02 | [6] 0.034 | [7] 0.014 | [8] -0.023

MAP2K3 isoform 3 (UniProt P46734)
inactive: ibrutinib -0.041 | [1] 0.095 | ralimetinib 0.012 | [2] -0.008 | [3] -0.15 | [4] 0.019 | [5] -0.095 | [6] 0.021 | [7] 0.123 | [8] 0.114

KPNA2 (UniProt P52292)
inactive: ibrutinib -0.044 | [1] -0.011 | ralimetinib -0.001 | [2] -0.023 | [3] 0.009 | [4] -0.01 | [5] -0.027 | [6] -0.032 | [7] 0.051 | [8] 0.041

MRPL10 isoform 2 (UniProt Q7Z7H8)
inactive: ibrutinib -0.062 | [1] -0.013 | ralimetinib 0.047 | [2] -0.019 | [3] -0.04 | [4] -0.029 | [5] -0.005 | [6] 0.025 | [7] 0.053 | [8] 0.042

MAPKAPK3 (UniProt Q16644)
Sequence of UniProt Q16644 (Q16644 whole entry, looked up): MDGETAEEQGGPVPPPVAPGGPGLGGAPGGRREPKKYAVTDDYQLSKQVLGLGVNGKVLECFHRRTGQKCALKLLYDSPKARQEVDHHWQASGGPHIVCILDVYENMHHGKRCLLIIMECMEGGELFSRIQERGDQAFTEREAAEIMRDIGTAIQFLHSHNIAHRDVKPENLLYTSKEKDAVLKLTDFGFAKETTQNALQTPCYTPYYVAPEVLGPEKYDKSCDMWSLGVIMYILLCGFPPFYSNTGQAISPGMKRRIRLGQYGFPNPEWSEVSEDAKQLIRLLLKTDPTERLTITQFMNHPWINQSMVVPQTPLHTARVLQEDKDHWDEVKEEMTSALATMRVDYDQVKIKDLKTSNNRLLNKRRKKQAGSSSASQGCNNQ
inactive: ibrutinib 0.011 | [1] 0.026 | ralimetinib 0.006 | [2] -0.003 | [3] -0.011 | [4] 0.065 | [5] -0.027 | [6] 0.082 | [7] 0.029 | [8] 0.033

MRPL35 (UniProt Q9NZE8)
inactive: ibrutinib -0.019 | [1] -0.014 | ralimetinib 0.041 | [2] 0.047 | [3] 0.013 | [4] -0.012 | [5] -0.108 | [6] -0.032 | [7] 0.032 | [8] 0.01

LRPPRC (UniProt P42704)
inactive: ibrutinib 0.006 | [1] 0.023 | ralimetinib 0.027 | [2] 0.019 | [3] 0.018 | [4] -0.011 | [5] 0.038 | [6] -0.009 | [7] 0.052 | [8] 0.016

MAPK8 isoform 3 (UniProt P45983)
inactive: ibrutinib 0.038 | ralimetinib 0.294 | [2] 0.025 | [3] 0.035 | [4] -0.057 | [5] -0.017 | [6] 0.013 | [7] 0.047 | [8] -0.012
active: [1] 0.445

KLC4 isoform 3 (UniProt Q9NSK0)
Sequence of UniProt Q9NSK0 (Q9NSK0 whole entry, looked up): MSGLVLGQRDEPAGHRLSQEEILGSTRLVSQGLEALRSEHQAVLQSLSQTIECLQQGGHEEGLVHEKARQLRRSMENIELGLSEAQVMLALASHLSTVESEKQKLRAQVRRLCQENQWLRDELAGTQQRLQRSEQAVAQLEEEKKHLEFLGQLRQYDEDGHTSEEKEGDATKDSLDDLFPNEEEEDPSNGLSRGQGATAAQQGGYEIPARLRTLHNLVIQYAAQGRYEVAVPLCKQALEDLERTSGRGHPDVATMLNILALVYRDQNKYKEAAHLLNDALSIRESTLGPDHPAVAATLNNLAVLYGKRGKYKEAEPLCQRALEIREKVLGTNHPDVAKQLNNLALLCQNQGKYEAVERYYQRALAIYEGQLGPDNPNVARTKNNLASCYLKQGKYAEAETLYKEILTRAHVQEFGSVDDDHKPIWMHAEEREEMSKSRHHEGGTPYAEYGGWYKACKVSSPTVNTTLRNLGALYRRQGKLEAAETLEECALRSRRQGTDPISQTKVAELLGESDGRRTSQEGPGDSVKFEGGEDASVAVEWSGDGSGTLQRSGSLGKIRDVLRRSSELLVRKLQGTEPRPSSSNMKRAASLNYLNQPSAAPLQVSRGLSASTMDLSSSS
inactive: ibrutinib -0.007 | [1] 0.012 | ralimetinib 0.008 | [2] -0.023 | [3] -0.024 | [4] -0.018 | [5] 0.009 | [6] 0.019 | [7] -0.001 | [8] 0.003

MAP2K7 isoform 4 (UniProt O14733)
Sequence of UniProt O14733 (O14733 whole entry, looked up): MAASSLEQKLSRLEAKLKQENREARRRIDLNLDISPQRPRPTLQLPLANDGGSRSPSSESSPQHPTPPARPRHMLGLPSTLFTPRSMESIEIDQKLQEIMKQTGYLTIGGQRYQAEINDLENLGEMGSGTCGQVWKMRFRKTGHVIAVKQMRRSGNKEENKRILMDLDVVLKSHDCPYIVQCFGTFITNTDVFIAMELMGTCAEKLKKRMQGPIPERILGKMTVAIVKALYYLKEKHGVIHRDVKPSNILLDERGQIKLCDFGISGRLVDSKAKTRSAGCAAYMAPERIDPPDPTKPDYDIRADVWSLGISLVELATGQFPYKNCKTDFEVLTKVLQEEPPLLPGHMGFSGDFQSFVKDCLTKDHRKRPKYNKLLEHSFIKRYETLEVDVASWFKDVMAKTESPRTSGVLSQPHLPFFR
inactive: [1] 0.288 | ralimetinib 0.028 | [2] 0.028 | [3] -0.071 | [4] -0.029 | [5] 0.011 | [6] -0.004 | [7] -0.002 | [8] 0.018
active: ibrutinib 1.44

METTL21A (UniProt Q8WXB1)
inactive: ibrutinib 0.006 | [1] -0.106 | ralimetinib 0.021 | [2] -0.032 | [3] 0 | [4] -0.019 | [5] -0.138 | [6] 0 | [7] 0.009 | [8] -0.032

MCCC1 (UniProt Q96RQ3)
inactive: ibrutinib 0.034 | [1] -0.033 | ralimetinib 0.022 | [2] -0.042 | [3] -0.014 | [4] -0.028 | [5] 0.026 | [6] -0.006 | [7] -0.004 | [8] 0.013

LAS1L (UniProt Q9Y4W2)
inactive: ibrutinib -0.016 | [1] 0.017 | ralimetinib 0.043 | [2] -0.017 | [3] 0.042 | [4] 0.035 | [5] -0.061 | [6] -0.006 | [7] 0.037 | [8] 0.035

KLC1 isoform 6 (UniProt Q07866)
inactive: ibrutinib -0.022 | [1] -0.012 | ralimetinib 0.019 | [2] 0.005 | [3] 0.002 | [4] -0.01 | [5] 0.012 | [6] 0.028 | [7] -0.002 | [8] -0.017

MAT2B (UniProt Q9NZL9)
inactive: ibrutinib 0 | [1] -0.008 | ralimetinib -0.005 | [2] -0.006 | [3] -0.002 | [4] -0.023 | [5] 0.016 | [6] 0.015 | [7] -0.013 | [8] -0.005

LZTS1 (UniProt Q9Y250)
inactive: ibrutinib 0.104 | [1] -0.008 | ralimetinib 0.049 | [2] -0.176 | [3] 0.116 | [4] -0.028 | [5] -0.233 | [6] 0.705 | [7] -0.111 | [8] -0.007

METTL7A (UniProt Q9H8H3)
Sequence of UniProt Q9H8H3 (Q9H8H3 whole entry, looked up): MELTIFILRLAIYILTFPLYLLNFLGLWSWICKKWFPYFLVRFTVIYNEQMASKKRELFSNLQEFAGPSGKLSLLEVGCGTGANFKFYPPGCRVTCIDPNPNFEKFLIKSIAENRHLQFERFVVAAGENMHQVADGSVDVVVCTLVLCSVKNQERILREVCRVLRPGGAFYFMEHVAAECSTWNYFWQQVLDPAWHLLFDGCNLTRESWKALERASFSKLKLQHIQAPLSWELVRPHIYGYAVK
inactive: ibrutinib 0.113 | [1] -0.055 | ralimetinib 0.036 | [2] -0.025 | [3] 0.017 | [4] 0.016 | [5] -0.055 | [6] 0.068 | [7] -0.033 | [8] -0.035

MLH1 (UniProt P40692)
inactive: ibrutinib 0.01 | [1] -0.009 | ralimetinib 0.02 | [2] -0.035 | [3] -0.018 | [4] 0.017 | [5] -0.055 | [6] 0.014 | [7] -0.006 | [8] 0.03

MLLT11 (UniProt Q13015)
Sequence of UniProt Q13015 (Q13015 whole entry, looked up): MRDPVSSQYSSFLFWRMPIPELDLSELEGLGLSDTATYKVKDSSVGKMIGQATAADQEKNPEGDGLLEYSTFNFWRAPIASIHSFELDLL
inactive: ibrutinib -0.057 | [1] 0.077 | ralimetinib 0.032 | [2] -0.116 | [3] 0.164 | [4] 0.174 | [5] -0.037 | [6] 0.326 | [7] -0.008 | [8] 0.055

MAPK9 (UniProt P45984)
active: [1] 0.234 | ralimetinib 0.366
inactive: ibrutinib -0.024 | [2] 0.002 | [3] -0.029 | [4] -0.038 | [5] -0.086 | [6] 0.103 | [7] -0.029 | [8] -0.015

MCMBP isoform 2 (UniProt Q9BTE3)
Sequence of UniProt Q9BTE3 (Q9BTE3 whole entry, looked up): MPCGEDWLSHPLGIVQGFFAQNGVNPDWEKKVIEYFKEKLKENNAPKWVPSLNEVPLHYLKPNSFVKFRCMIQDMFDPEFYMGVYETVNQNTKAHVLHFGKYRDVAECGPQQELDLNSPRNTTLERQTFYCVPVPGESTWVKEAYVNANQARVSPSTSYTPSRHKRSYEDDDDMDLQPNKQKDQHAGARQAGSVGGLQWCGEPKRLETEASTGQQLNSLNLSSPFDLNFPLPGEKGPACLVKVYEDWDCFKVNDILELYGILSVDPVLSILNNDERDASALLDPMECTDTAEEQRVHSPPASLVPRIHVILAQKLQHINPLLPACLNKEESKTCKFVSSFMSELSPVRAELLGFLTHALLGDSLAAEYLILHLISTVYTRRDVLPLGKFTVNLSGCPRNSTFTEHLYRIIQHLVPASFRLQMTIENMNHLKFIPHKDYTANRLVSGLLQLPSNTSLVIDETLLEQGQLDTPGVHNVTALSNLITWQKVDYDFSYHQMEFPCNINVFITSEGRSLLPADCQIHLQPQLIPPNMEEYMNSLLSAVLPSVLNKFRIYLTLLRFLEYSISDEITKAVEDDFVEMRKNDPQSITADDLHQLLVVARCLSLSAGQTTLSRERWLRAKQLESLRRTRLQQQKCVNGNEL
inactive: ibrutinib -0.032 | [1] -0.055 | ralimetinib -0.138 | [2] 0.068 | [3] 0.114 | [4] -0.111 | [5] -0.05 | [6] 0.063 | [7] 0.12 | [8] 0.005

LPCAT1 (UniProt Q8NF37)
Sequence of UniProt Q8NF37 (Q8NF37 whole entry, looked up): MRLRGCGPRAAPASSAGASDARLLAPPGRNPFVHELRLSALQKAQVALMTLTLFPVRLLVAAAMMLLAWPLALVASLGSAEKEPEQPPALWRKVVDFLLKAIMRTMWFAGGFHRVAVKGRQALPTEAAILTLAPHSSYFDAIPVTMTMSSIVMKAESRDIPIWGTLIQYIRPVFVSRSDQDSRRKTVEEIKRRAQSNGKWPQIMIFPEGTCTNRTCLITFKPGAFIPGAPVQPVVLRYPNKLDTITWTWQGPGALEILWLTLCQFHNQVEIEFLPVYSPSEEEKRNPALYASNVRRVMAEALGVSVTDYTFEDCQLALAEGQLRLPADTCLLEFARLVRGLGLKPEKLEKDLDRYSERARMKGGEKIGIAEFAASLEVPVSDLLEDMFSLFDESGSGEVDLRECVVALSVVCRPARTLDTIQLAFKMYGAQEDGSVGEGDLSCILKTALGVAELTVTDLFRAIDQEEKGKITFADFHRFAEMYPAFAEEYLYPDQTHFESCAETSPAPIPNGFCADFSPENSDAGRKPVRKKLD
inactive: ibrutinib 0.175 | [1] -0.021 | ralimetinib 0 | [2] -0.142 | [3] -0.036 | [4] 0.066 | [5] -0.011 | [6] 0.003 | [7] -0.016 | [8] -0.019

MRPL30 isoform 2 (UniProt Q8TCC3)
inactive: ibrutinib 0.01 | [1] 0.043 | ralimetinib 0.04 | [2] -0.084 | [3] 0 | [4] 0 | [5] -0.037 | [6] 0.02 | [7] -0.006 | [8] 0.087

LYN (UniProt P07948)
active: ibrutinib 1.15
inactive: [1] 0.141 | ralimetinib -0.068 | [2] 0.068 | [3] 0 | [4] 0.003 | [5] -0.043 | [6] 0.479 | [7] 0.007 | [8] -0.126

MOCS1 isoform 8 (UniProt Q9NZB8)
inactive: ibrutinib 0.186 | [1] 0.08 | ralimetinib -0.066 | [2] 0.035 | [3] 0.049 | [4] -0.005 | [5] -0.003 | [6] 0.069 | [7] -0.026 | [8] -0.002

LSM8 (UniProt O95777)
Sequence of UniProt O95777 (O95777 whole entry, looked up): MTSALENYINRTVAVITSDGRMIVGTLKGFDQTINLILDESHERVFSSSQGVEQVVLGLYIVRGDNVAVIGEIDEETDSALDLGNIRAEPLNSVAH
inactive: ibrutinib 0.051 | [1] 0.012 | ralimetinib 0.055 | [2] -0.021 | [3] -0.02 | [4] -0.01 | [5] -0.011 | [6] 0.03 | [7] -0.007 | [8] 0.005

MLXIP (UniProt Q9HAP2)
Sequence of UniProt Q9HAP2 (Q9HAP2 whole entry, looked up): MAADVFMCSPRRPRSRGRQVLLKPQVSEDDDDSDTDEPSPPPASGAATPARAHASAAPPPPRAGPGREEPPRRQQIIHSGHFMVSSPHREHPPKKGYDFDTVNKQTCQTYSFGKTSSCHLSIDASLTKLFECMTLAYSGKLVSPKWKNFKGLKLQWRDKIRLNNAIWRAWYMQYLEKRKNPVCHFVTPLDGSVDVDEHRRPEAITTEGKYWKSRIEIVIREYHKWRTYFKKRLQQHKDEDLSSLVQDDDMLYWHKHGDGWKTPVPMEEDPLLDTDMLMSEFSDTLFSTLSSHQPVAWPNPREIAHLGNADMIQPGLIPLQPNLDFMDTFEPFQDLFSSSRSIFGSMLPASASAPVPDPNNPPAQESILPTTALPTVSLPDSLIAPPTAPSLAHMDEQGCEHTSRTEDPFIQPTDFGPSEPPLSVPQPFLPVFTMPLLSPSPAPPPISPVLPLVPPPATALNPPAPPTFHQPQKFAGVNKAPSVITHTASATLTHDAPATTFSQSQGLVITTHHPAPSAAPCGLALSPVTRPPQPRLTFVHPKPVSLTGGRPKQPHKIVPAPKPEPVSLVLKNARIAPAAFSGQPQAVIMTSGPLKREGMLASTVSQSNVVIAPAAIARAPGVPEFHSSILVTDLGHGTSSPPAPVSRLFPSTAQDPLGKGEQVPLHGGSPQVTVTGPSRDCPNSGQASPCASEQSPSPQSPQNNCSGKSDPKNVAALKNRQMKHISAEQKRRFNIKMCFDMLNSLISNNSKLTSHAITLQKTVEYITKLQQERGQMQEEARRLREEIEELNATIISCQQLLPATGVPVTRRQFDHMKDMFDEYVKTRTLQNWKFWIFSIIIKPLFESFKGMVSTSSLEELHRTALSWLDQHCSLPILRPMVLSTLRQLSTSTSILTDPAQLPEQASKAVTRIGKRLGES
inactive: ibrutinib 0.045 | [1] 0.007 | ralimetinib -0.006 | [2] -0.035 | [3] 0.028 | [4] -0.033 | [5] -0.015 | [6] -0.015 | [7] -0.011 | [8] -0.015

LARP4B (UniProt Q92615)
inactive: ibrutinib 0 | [1] 0.005 | ralimetinib 0.055 | [2] 0.069 | [3] -0.02 | [4] -0.006 | [5] 0.03 | [6] -0.094 | [7] 0.037 | [8] 0.014

MBOAT2 (UniProt Q6ZWT7)
Sequence of UniProt Q6ZWT7 (Q6ZWT7 whole entry, looked up): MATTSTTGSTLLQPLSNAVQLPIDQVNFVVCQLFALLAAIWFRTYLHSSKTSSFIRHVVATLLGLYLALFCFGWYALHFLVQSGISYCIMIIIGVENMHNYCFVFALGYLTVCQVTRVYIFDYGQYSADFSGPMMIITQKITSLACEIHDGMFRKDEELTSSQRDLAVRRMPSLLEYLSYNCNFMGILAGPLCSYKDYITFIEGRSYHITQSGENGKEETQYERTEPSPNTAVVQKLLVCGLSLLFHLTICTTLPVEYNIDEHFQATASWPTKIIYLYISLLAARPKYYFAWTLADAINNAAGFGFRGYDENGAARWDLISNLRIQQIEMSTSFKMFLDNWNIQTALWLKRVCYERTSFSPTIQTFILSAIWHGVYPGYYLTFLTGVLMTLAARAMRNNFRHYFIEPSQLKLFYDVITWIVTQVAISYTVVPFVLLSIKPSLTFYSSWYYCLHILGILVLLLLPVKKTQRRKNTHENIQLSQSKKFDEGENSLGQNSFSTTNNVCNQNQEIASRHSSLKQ
inactive: ibrutinib -0.092 | [1] -0.039 | ralimetinib 0.137 | [2] 0.047 | [3] -0.047 | [4] 0.034 | [5] 0.031 | [6] 0.008 | [7] -0.117 | [8] 0.096

LIMK2 isoform 3 (UniProt P53671)
inactive: ibrutinib 0.129 | [1] 0.003 | ralimetinib 0 | [2] 0.018 | [3] 0.008 | [4] -0.03 | [5] -0.005 | [6] 0.175 | [7] 0.013 | [8] -0.073
